PubChem BioAssay (Tox21)
Records with an inconclusive call do not appear. Calls of active or inactive are those of the source. The call rests on the fitted dose curve; in most records, active means well fitted activation curve with a large enough effect in the signal ratio in the repeat runs (not every such curve was filed as active); inconclusive means weak or mixed curves; inactive means flat fitted curve, though single readings scatter; the % refers to the signal ratio.

Assay: qHTS assay to identify small molecule agonists of H2AX (AID 1224845)
Conditions: CHO-K1 phospho-H2AX Ser139 HTRF, 3 h; series mostly up to 154 µM; activation (H2AX phosphorylation): at the top concentration
From the text: National Center for Advancing Translational Sciences [NCATS]
NIH Chemical Genomics Center [NCGC]
U.S. Environmental Protection Agency [EPA]
National Institutes of Environmental Health Sciences [NIEHS]
National Toxicology Program [NTP]
U.S. Food and Drug Administration [FDA]
HTRF phospho-H2AX (Ser139) assay (Cisbio Bioassays, US) enables the quantitative detection of the histone variant H2AX when phosphorylated on serine 139. When double-stranded DNA breaks, either by ionizing radiation or endogenous physiological processes, H2AX becomes phosphorylated at Ser139. This phospho-Ser139 serves as a sensitive biomarker for the detection of such breaks, localizing the site of DNA repair. So, HTRF phospho-H2AX Ser139 is a pertinent assay to study genome stability, the cell cycle, DNA repair, and it serves as a biomarker for cancer, and to understand aging. Wild type CHO-K1 cells were used to identify the inducers of Phospho-H2AX Ser 139 from the Tox21 10K compound collections.
Tox21 Assay Protocol Summary:
The CHO-K1 cells suspended in culture medium containing 10% FBS were dispensed at 1000 cells/ 3 ul/well in 1536-well white wall/solid bottom plates (Greiner Bio-One North America, NC) using a Multidrop Combi (Thermo Fisher Scientific Inc., Waltham, MA). After the assay plates were incubated at 37C overnight, 23 nl of compounds at 15 concentrations (from 5-48 columns) or positive control (from 1 to 4 columns) were transferred to the assay plates using a Pintool station (Wako, San Diego, CA) into each well resulting in a final DMSO concentration of 0.76%. After 3hr incubation at 37C, 1 uL/well Supplemented Lysis buffer (diluted 100 fold blocking reagent in lysis buffer) (HTRF Phospho-H2A.X (S139) Assay kit from Cisbio US Inc., Bedford, MA) was added using a Flying Reagent Dispenser (FRD) (Aurora Discovery, CA). After 10sec spin at 1000 rpm in a plate centrifuge, the assay plates were incubated at room temperature for 30 min. Then followed by the addition of 1 uL/well detection buffer (containing a mixture of two antibodies, one labeled with cryptate, Anti pH2AX (S139)-K and another labeled with d2, Anti H2AX-d2) using FRD. After incubation at room temperature for 24 hr, the time resolved fluorescence at excitation 320 nm and emissions at 665 nm and 620 nm was measured using an Envision plate reader (PerkinElmer, Waltham, MA).
On the % scale 0 is the no-effect control and ±100 the full control effect.

SMILES	activation (H2AX phosphorylation)	Potency
O=C(O)c1c(O)c(-c2ccccc2)nc2ccccc12	-2.75% [at 70.9 µM] (inactive)	
CCCCCCCCCCCC[N+](C)(C)CCCS(=O)(=O)[O-]	-6% (inactive)	
C/C(=N/NC(=O)c1ccncc1)C(=O)O	0.966% [at 70.9 µM] (inactive)	
NC(=O)Cn1c(=O)cc(CCN2CCN(c3nccc4sccc34)CC2)c2ccc(F)cc21	1.63% (inactive)	
O=C(CCCCCCC(=O)Nc1ccccc1)NO	4.67% [at 70.9 µM] (inactive)	
CC(C)(CCl)c1ccccc1	-0.129% (inactive)	
CCC(=O)Oc1ccc(/C(CC)=C(\CC)c2ccc(OC(=O)CC)cc2)cc1	1.6% (inactive)	
CCC(C(=O)OCCN(CC)CC)c1ccccc1 (stereo not given)	0.455% [at 70.9 µM] (inactive)	
NC(=O)N(O)[C@@H]1COc2cc(OCc3ccccc3)ccc21	0.685% (inactive)	
CCCCC1C(=O)N(c2ccccc2)N(c2ccc(O)cc2)C1=O (stereo not given)	0.398% [at 70.9 µM] (inactive)	
CC(=O)[C@H]1CC[C@H]2[C@@H]3C=CC4=CC(=O)CC[C@@]4(C)[C@@H]3CC[C@]12C	0.705% [at 70.9 µM] (inactive)	
Cc1ccnc2ccccc12	-2.74% (inactive)	
CC(=O)Nc1ccccc1C	0.365% (inactive)	
Nc1nccs1	2.25% (inactive)	
Cc1cc(O)c(C(C)C)cc1Cl		inactive
CC(C)CCCCCCOC(=O)CCCCC(=O)OCCCCCCC(C)C	-3.51% (inactive)	
O=C(NCCCN1CCOCC1)c1ccc(Cl)cc1	-4.34% [at 70.9 µM] (inactive)	
CN(C)C(=O)Nc1ccc(Oc2ccc(Cl)cc2)cc1	0.183% (inactive)	
CC(C)CCCC(=O)O	3.57% (inactive)	
C[Si](NC1CCCCC1)(NC1CCCCC1)NC1CCCCC1	-3.21% (inactive)	

SMILES	activation (H2AX phosphorylation)	Potency
NC(=O)Nc1ccc(Cl)c(Cl)c1	-0.193% (inactive)	
Cn1c(=O)c2c(ncn2CC(=O)O)n(C)c1=O	-3.21% [at 70.9 µM] (inactive)	
CCC1(C)CC(=O)NC1=O (stereo not given)	0.364% [at 70.9 µM] (inactive)	
CCC(C(=O)OCCOCCN(CC)CC)c1ccccc1 (stereo not given)	-0.688% [at 70.9 µM] (inactive)	
C[N+](C)(C)CCOC(N)=O	-0.995% [at 70.9 µM] (inactive)	
CC(C)C(=O)O	-2.4% (inactive)	
COC(=O)c1cc(Cl)ccc1NS(=O)(=O)C(F)(F)F	-2.77% [at 70.9 µM] (inactive)	
CCCCCCOC(=O)CCCCCCCC(=O)OCCCCCC	-0.0387% (inactive)	
CC(CCO)CCc1ccccc1 (stereo not given)	-2.04% (inactive)	
CC(=O)CC(c1ccc([N+](=O)[O-])cc1)c1c(O)c2ccccc2oc1=O (stereo not given)	0.468% [at 70.9 µM] (inactive)	
CCOC(=O)[C@@H](C)Oc1ccc(Oc2nc3ccc(Cl)cc3o2)cc1	-3.01% (inactive)	
CN1CCCN=C1/C=C/c1cccs1	-1.45% [at 70.9 µM] (inactive)	
CO[Si](C)(OC)OC	-1.36% (inactive)	
CC1CN(c2cc3c(cc2F)c(=O)c(C(=O)O)cn3-c2ccc(F)cc2F)CCN1 (stereo not given)	-0.572% [at 14 µM] (inactive)	
COCCOC(=O)C1=C(C)NC(C)=C(C(=O)OC/C=C/c2ccccc2)C1c1cccc([N+](=O)[O-])c1 (stereo not given)	-4.04% [at 70.9 µM] (inactive)	
CCCCCCCC/C=C\CCCCCCCC(=O)OC(CO)CO	-1.25% (inactive)	
CC1=C(C=O)C(C)(C)CCC1	-0.766% (inactive)	
Fc1ccccc1[C@@H](F)COC1CCC(Nc2ncnc3[nH]ncc23)CC1 (stereo not given in full)	1.52% (inactive)	
CC(C)C(OC(=O)c1ccccc1)C(C)(C)COC(=O)c1ccccc1 (stereo not given)	-1.59% (inactive)	
C=CCCCCCCCCCCCCCCCC	-2.87% [at 14 µM] (inactive)	
